Inconclusive results are not listed. A structure can be active in one record and inactive in another. The source made the active and inactive calls. The calls were made as follows, unless noted: active = hit-call score of the fitted dose curve at least 0.9, where 1 is the maximum; inactive = score below 0.9.
How the values were obtained:
[1] = read-out: Intercellular Adhesion Molecule 1 (ICAM1), ICAM1 (gene 3383); assay: BSK_3C_ICAM1: BioMAP Diversity Plus: 3C Assay for Intercellular Adhesion Molecule 1 (ICAM1) Biomarker Activity (AID 2283003); conditions: primary human endothelial cells (HUVEC); actives raise or lower the signal
Method in brief: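 ELISA readout of ICAM1 in human umbilical vein endothelial cells in the 3C system, taken 24 h post-dose. Gain or loss of signal versus DMSO was fitted in both directions, with SRB total-protein staining run in parallel.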

[2] = target: human Retinoic Acid Receptor beta (RARb), RARB (gene 5915) (UniProt P10826); assay: ATG_RARb_TRANS: Attagene TRANS-FACTORIAL HepG2 Assay for human Retinoic Acid Receptor beta (AID 2283004; active = hit-call score of the fitted dose curve at least 0.9, where 1 is the maximum)
Method in brief: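 Transient transfection of HepG2 with multiple reporter units → chemical dosing, 24 h → total RNA isolation → RT with oligo(dT) → reporter-specific PCR, 6-FAM primer extension, HpaI digest → capillary electrophoresis. Positive direction vs DMSO control.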

[3] = BSK_3C_Proliferation: Cell Proliferation Assessment in the BioMAP Diversity Plus: 3C Assay (AID 2283006); conditions: primary human endothelial cells (HUVEC);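 as to AC50: potency may reflect either rise or fall in cell number versus DMSO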
Method in brief: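 Proliferation as total protein: sulforhodamine B (0.1%) stain of TCA-fixed subconfluent human umbilical vein endothelial cells, absorbance 560 nm, 48 h after dosing. Activity fitted in both directions against DMSO baseline.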

[4] = target: Nuclear receptor subfamily 1 group I member 2 (Homo sapiens) (UniProt O75469); assay: ATG_PXR_TRANS: Attagene TRANS-FACTORIAL HepG2 Assay for human Pregnane X Receptor (PXR) (AID 2283008; active = hit-call score of the fitted dose curve at least 0.9, where 1 is the maximum)
Method in brief: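 HepG2 transfected (FuGene 6) with GAL4-UAS reporter units + PXR-Gal4 chimera; dosed 24 h. Total RNA → oligo(dT) RT → PCR → 6-FAM primer extension → HpaI cut → CE. Gain-of-signal vs DMSO.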

[5] = target: human RAR-related Orphan Receptor gamma (RORg), RORC (gene 6097) (UniProt P51449); assay: ATG_RORg_TRANS: Attagene TRANS-FACTORIAL HepG2 Assay for human RAR-related Orphan Receptor gamma (RORg) (AID 2283011; active = hit-call score of the fitted dose curve at least 0.9, where 1 is the maximum)
Method in brief: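 First, HepG2 liver cells were transfected with GAL4-UAS-driven reporter constructs and the RORg-Gal4 fusion. Next, they were treated with chemical for 24 h. Finally, reporter mRNA was quantified by RT-PCR and capillary electrophoresis, with upward activity fitted against DMSO.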

[6] = target: human Thyroid Receptor alpha (THRa1), THRA (gene 7067) (UniProt P10827); assay: ATG_THRa1_TRANS: Attagene TRANS-FACTORIAL HepG2 Assay for human Thyroid Receptor alpha (THRa1) (AID 2283014; active = hit-call score of the fitted dose curve at least 0.9, where 1 is the maximum)
Method in brief: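 Reporter transcript induction, read by capillary electrophoresis of 6-FAM-labelled RT-PCR products, reflects activity of a transfected THRa1-Gal4 fusion in HepG2 liver cells. Cells were dosed for 24 h; activity was fitted in the positive direction against DMSO.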

[7] = read-out: E-selectin (Homo sapiens) (UniProt P16581); assay: BSK_3C_Eselectin: BioMAP Diversity Plus: 3C Assay for Eselectin Biomarker Activity (AID 2283015); conditions: primary human endothelial cells (HUVEC); actives raise or lower the signal
Method in brief: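 ELISA read-out of E-selectin on endothelial monolayers after 24 h chemical treatment. Human umbilical vein primary cells served as the system, with DMSO defining baseline activity for bidirectional fitting.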

[8] = read-out: Interleukin-1 alpha (IL1a), IL1A (gene 3552); assay: BSK_BE3C_IL1a: BioMAP Diversity Plus: BE3C Assay for Interleukin-1 alpha (IL1a) Biomarker Activity (AID 2283016); conditions: primary human bronchial epithelial cells; actives raise or lower the signal
Method in brief: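 IL-1a measured by ELISA after 24 h treatment of human primary bronchial epithelial cells, with gain or loss of signal fitted versus DMSO. Parallel cultures stained with SRB gauge overt cytotoxicity.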

[9] = read-out: Monocyte Chemoattractant Protein-1 (MCP1), CCL2 (gene 6347); assay: BSK_3C_MCP1: BioMAP Diversity Plus: 3C Assay for Monocyte Chemoattractant Protein-1 (MCP1) Biomarker Activity (AID 2283017); conditions: primary human endothelial cells (HUVEC); actives raise or lower the signal
Method in brief: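 ELISA read-out of MCP-1 from human umbilical vein endothelial cell cultures harvested 24 h post-dosing. Gain or loss of signal was fitted relative to DMSO.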

[10] = read-out: Monocyte Chemoattractant Protein-1 (MCP1), CCL2 (gene 6347); assay: BSK_4H_MCP1: BioMAP Diversity Plus: 4H Assay for Monocyte Chemoattractant Protein-1 (MCP1) Biomarker Activity (AID 2283018); conditions: primary human endothelial cells (HUVEC); actives raise or lower the signal
Method in brief: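 ELISA of MCP-1 (CCL2) 24 h after chemical dosing of HUVEC in the BioMAP 4H system. Gain or loss versus DMSO fitted; parallel SRB staining (560 nm) tracked overt cytotoxicity.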

[11] = read-out: Human Leukocyte Antigen - DR isotype (HLADR), HLA-DRA (gene 3122); assay: BSK_3C_HLADR: BioMAP Diversity Plus: 3C Assay for Human Leukocyte Antigen - DR isotype (HLADR) Biomarker Activity (AID 2283019); conditions: primary human endothelial cells (HUVEC); actives raise or lower the signal
Method in brief: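 ELISA readout of surface HLA-DR on human umbilical vein endothelium, taken 24 h after chemical treatment. Gain- and loss-of-signal were both fitted relative to DMSO.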

[12] = read-out: Interleukin-8 (IL8), CXCL8 (gene 3576); assay: BSK_3C_IL8: BioMAP Diversity Plus: 3C Assay for Interleukin-8 (IL8) Biomarker Activity (AID 2283020); conditions: primary human endothelial cells (HUVEC); actives raise or lower the signal
Method in brief: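 IL-8 was measured by ELISA in HUVEC cultures 24 h after chemical dosing, with gain or loss of signal fitted relative to DMSO. Parallel SRB total-protein staining tracked overt cytotoxicity.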

[13] = read-out: Monokine induced gamma interferon (MIG), CXCL9 (gene 4283); assay: BSK_3C_MIG: BioMAP Diversity Plus: 3C Assay for Monokine induced gamma interferon (MIG) Biomarker Activity (AID 2283021); conditions: primary human endothelial cells (HUVEC); actives raise or lower the signal
Method in brief: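 ELISA measurement of MIG in human umbilical vein endothelial cells 24 h after treatment. Cytotoxicity tracked by SRB staining in parallel cultures; gain or loss of signal fitted relative to DMSO.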

[14] = target: human Vitamin D Receptor (VDR), VDR (gene 7421) (UniProt P11473); assay: ATG_VDR_TRANS: Attagene TRANS-FACTORIAL HepG2 Assay for human Vitamin D Receptor (VDR) (AID 2283022; active = hit-call score of the fitted dose curve at least 0.9, where 1 is the maximum)
Method in brief: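 Steps: transfect HepG2 with GAL4-UAS-driven reporter constructs; dose compounds 24 h; isolate RNA, reverse-transcribe, PCR-amplify with 6-FAM-labelled primer extension and HpaI digestion; quantify fragments by capillary electrophoresis relative to DMSO.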

[15] = target: Peroxisome proliferator-activated receptor gamma (Homo sapiens) (UniProt P37231); assay: ATG_PPARg_TRANS: Attagene TRANS-FACTORIAL HepG2 Assay for human Peroxisome Proliferator-activated Receptor-gamma (PPARg) (AID 2283007; active = hit-call score of the fitted dose curve at least 0.9, where 1 is the maximum)
Method in brief: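 Transient transfection of HepG2 with GAL4-UAS-driven reporter units; chemical dosing 24 h; total RNA → oligo(dT) RT → PCR with reporter primers → 6-FAM primer extension → HpaI digest 2 h 37 C → capillary electrophoresis. Positive direction vs DMSO.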

[16] = target: human RAR-related Orphan Receptor beta (RORb), RORB (gene 6096) (UniProt Q92753); assay: ATG_RORb_TRANS: Attagene TRANS-FACTORIAL HepG2 Assay for human RAR-related Orphan Receptor beta (RORb) (AID 2283010; active = hit-call score of the fitted dose curve at least 0.9, where 1 is the maximum)
Method in brief: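 Read-out is reporter mRNA induction, quantified by RT-PCR with fluorescent capillary electrophoresis, 24 h post-dose in transiently transfected HepG2 expressing exogenous NR-Gal4 chimera. Activity fitted upward versus DMSO.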

[17] = target: Retinoic acid receptor RXR-alpha (Homo sapiens) (UniProt P19793); assay: ATG_RXRa_TRANS: Attagene TRANS-FACTORIAL HepG2 Assay for human Retinoid X Receptor alpha (RXRa) (AID 2283012; active = hit-call score of the fitted dose curve at least 0.9, where 1 is the maximum)
Method in brief: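 TRANS format reporting activity of exogenous RXRa-Gal4 chimera in transiently transfected HepG2, 24 h exposure. Reporter transcripts quantified by RT-PCR with capillary electrophoresis, with gain of signal scored relative to DMSO.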

[18] = target: human Retinoid X Receptor beta (RXRb), RXRB (gene 6257) (UniProt P28702); assay: ATG_RXRb_TRANS: Attagene TRANS-FACTORIAL HepG2 Assay for human Retinoid X Receptor beta (RXRb) (AID 2283013; active = hit-call score of the fitted dose curve at least 0.9, where 1 is the maximum)
Method in brief: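 Readout is reporter transcript induction after 24 h dosing. It is measured by RT-PCR of total RNA followed by fluorescent capillary electrophoresis. HepG2 liver cells carry transfected multiple reporter units driven by an exogenous RXRb-Gal4 fusion; activity is relative to DMSO.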

[19] = target: Retinoic acid receptor alpha (Homo sapiens) (UniProt P10276); assay: ATG_RARa_TRANS: Attagene TRANS-FACTORIAL HepG2 Assay for human Retinoic Acid Receptor alpha (RARa) (AID 2283005; active = hit-call score of the fitted dose curve at least 0.9, where 1 is the maximum;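 as to AC50: potency for increased reporter signal meaning RARa activation over DMSO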)
Method in brief: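 HepG2 cells transiently transfected with multiple reporter units expressing chimeric RARα-GAL4 fusion, with GAL4-UAS-driven reporters. After 24 h compound exposure, reporter mRNA induction quantified by RT-PCR and capillary electrophoresis with fluorescent labeling; gain-of-signal fitted relative to DMSO control.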

[20] = target: human Retinoic Acid Receptor gamma (RARg), RARG (gene 5916) (UniProt P13631); assay: ATG_RARg_TRANS: Attagene TRANS-FACTORIAL HepG2 Assay for human Retinoic Acid Receptor gamma (RARg) (AID 2283009; active = hit-call score of the fitted dose curve at least 0.9, where 1 is the maximum)
Method in brief: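 Transactivation of exogenous RARg-Gal4 fusion measured as reporter transcript induction after 24 h in transfected HepG2 cells. RNA reverse-transcribed, amplified, fluorescently labeled and resolved by capillary electrophoresis; increase relative to DMSO.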

Measured: AC50

Chain of E-selectin (Homo sapiens) (P16581 whole entry, looked up): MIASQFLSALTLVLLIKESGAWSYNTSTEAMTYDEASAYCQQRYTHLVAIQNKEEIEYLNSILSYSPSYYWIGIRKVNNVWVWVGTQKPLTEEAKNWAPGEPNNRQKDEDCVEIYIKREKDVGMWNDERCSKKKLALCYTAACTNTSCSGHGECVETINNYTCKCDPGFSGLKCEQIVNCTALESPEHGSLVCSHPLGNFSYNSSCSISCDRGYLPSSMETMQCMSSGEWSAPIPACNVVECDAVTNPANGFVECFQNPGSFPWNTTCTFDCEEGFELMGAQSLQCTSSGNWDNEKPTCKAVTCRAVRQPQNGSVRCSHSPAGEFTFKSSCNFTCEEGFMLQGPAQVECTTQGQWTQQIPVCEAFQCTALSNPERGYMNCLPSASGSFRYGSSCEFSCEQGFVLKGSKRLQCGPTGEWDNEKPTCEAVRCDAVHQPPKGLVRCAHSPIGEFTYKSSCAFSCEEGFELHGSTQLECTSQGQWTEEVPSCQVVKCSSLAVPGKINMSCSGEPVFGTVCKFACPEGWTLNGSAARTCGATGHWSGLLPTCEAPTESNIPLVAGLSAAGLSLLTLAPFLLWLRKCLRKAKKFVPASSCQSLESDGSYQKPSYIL
Chain of human RAR-related Orphan Receptor gamma (RORg), RORC (gene 6097) (P51449 whole entry, looked up, the tested form may be a part): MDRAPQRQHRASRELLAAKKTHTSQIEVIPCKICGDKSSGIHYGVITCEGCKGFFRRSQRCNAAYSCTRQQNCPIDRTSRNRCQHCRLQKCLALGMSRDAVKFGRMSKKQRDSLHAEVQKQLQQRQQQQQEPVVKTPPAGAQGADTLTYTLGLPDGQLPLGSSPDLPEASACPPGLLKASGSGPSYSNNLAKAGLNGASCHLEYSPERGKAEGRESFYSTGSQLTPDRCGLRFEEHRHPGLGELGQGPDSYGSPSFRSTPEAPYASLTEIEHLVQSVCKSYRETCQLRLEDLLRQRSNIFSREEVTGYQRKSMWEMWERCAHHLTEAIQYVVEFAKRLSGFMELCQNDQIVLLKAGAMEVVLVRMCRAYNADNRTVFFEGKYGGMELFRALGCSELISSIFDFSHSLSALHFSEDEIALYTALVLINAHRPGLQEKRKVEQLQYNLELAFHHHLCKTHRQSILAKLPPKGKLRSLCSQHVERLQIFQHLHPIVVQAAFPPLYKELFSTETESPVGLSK
Chain of human Vitamin D Receptor (VDR), VDR (gene 7421) (P11473 whole entry, looked up, the tested form may be a part): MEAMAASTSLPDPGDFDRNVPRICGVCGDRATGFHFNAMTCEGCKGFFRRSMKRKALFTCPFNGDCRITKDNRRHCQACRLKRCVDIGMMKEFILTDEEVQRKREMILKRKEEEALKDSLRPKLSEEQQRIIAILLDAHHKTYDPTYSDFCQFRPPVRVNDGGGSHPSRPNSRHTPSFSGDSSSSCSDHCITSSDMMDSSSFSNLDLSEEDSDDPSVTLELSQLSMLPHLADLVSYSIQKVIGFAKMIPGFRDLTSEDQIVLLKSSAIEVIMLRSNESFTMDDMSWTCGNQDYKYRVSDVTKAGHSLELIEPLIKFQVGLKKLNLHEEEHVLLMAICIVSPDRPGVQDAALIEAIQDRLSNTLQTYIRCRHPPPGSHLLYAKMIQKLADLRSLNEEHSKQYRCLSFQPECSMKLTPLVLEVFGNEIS
Chain of human Retinoic Acid Receptor gamma (RARg), RARG (gene 5916) (P13631 whole entry, looked up, the tested form may be a part): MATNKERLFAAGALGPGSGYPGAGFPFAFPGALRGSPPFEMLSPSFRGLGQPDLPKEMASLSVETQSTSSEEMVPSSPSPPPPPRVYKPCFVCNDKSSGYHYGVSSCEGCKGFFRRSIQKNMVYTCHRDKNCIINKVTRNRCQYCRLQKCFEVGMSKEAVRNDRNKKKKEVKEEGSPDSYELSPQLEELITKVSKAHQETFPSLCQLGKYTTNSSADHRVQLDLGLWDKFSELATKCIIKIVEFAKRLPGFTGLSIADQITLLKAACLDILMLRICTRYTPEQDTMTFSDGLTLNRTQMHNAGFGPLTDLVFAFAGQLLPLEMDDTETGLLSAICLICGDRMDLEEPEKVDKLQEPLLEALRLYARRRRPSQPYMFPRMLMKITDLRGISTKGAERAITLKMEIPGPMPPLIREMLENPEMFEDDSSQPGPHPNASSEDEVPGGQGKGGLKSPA
Chain of Retinoic acid receptor alpha (Homo sapiens) (P10276 whole entry, looked up, the tested form may be a part): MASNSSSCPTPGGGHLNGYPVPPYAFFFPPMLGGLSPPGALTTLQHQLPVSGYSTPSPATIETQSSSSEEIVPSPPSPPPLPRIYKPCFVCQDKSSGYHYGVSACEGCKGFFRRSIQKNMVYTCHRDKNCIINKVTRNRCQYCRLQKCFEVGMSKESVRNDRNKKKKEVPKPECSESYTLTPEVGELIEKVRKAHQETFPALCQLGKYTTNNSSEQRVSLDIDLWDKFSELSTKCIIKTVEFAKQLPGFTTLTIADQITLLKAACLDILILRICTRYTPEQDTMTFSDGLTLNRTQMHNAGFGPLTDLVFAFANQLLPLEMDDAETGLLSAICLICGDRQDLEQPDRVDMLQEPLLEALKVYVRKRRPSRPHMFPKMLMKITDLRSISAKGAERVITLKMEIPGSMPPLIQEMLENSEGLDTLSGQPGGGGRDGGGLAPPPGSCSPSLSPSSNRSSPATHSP
Chain of human Thyroid Receptor alpha (THRa1), THRA (gene 7067) (P10827 whole entry, looked up, the tested form may be a part): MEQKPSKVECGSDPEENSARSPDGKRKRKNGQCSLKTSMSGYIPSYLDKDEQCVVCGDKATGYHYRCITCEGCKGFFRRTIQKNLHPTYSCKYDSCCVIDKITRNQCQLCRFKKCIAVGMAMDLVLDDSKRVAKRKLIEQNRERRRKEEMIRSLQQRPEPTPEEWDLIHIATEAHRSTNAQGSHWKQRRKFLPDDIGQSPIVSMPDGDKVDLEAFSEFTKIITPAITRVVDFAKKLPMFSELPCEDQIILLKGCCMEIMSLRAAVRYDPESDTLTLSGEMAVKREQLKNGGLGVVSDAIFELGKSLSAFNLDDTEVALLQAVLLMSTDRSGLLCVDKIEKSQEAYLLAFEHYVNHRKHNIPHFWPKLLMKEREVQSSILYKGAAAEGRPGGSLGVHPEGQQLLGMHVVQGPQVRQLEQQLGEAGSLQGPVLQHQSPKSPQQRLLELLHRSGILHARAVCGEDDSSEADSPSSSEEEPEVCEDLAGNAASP
Chain of Peroxisome proliferator-activated receptor gamma (Homo sapiens) (P37231 whole entry, looked up, the tested form may be a part): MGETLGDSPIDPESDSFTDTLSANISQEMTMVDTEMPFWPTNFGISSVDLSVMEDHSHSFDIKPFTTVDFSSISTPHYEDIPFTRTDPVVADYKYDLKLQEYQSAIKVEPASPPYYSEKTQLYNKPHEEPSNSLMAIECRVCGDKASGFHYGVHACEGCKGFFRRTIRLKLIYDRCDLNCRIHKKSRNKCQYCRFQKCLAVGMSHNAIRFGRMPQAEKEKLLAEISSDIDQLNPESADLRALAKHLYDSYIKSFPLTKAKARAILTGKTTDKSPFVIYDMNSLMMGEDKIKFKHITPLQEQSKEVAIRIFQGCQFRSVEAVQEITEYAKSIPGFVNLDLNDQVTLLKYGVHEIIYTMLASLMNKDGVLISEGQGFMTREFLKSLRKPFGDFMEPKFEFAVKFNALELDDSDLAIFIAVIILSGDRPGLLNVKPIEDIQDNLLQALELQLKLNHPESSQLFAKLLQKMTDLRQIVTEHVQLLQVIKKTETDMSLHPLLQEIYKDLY
Chain of human RAR-related Orphan Receptor beta (RORb), RORB (gene 6096) (Q92753 whole entry, looked up, the tested form may be a part): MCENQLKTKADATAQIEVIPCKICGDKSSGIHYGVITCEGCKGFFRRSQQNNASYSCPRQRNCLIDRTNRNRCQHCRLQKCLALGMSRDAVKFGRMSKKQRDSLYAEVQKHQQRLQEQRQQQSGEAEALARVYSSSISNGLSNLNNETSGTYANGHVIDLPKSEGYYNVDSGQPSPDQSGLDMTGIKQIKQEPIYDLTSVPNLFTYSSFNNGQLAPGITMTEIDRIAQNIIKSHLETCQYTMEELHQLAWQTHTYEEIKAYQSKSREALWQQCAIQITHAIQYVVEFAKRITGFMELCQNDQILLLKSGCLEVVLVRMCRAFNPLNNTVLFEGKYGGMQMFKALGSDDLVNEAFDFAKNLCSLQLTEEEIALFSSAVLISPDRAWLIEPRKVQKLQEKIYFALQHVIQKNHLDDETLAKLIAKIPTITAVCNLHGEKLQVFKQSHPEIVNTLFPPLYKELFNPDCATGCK
Chain of human Retinoid X Receptor beta (RXRb), RXRB (gene 6257) (P28702 whole entry, looked up, the tested form may be a part): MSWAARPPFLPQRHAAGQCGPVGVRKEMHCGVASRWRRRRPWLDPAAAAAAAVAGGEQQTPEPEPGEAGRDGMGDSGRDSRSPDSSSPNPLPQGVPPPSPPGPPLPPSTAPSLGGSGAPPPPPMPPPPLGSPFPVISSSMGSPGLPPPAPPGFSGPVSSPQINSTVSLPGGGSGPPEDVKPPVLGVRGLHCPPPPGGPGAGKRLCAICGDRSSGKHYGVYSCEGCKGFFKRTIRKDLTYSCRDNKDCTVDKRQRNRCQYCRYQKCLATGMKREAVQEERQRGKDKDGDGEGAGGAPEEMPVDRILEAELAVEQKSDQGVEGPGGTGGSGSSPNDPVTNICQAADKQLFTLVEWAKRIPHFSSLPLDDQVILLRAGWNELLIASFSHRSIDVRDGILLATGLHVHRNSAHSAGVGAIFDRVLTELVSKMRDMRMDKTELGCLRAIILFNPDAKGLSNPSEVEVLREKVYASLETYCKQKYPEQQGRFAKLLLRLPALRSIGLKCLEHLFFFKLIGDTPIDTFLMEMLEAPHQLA
Chain of human Retinoic Acid Receptor beta (RARb), RARB (gene 5915) (P10826 whole entry, looked up): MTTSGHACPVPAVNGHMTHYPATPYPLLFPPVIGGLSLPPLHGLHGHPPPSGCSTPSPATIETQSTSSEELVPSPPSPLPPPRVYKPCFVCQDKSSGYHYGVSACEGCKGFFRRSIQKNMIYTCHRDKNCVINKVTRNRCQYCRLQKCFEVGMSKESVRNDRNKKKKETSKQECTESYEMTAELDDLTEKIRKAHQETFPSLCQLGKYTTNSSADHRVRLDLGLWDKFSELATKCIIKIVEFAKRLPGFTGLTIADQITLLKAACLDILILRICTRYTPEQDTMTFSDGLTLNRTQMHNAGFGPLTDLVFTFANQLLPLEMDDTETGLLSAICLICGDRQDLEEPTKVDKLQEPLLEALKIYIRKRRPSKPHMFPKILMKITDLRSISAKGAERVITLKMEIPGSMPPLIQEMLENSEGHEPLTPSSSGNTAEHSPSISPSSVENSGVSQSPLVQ

CC(C)(COCC1CO1)COCC1CO1 (centres undefined)
active: [3] 20 µM | [11] 20 µM
not listed: [15] | [16] | [17] | [18] | [19] | [20]
inactive: all other assays above

CCOC(=O)CC(=O)CCl
active: [3] 20 µM | [15] 22 µM | [6] 100 µM | [8] 20 µM | [11] 28.1 µM | [12] 3.97 µM
not listed: [2] | [7] | [19] | [20]
inactive: all other assays above

Oc1c(Br)cc(Br)cc1Br
active: [3] 27.4 µM | [4] 7.95 µM | [6] 100 µM | [9] 32.9 µM | [11] 34.3 µM
not listed: [5] | [7] | [13] | [14] | [15]
inactive: all other assays above

CCOP(=S)(OCC)SCS(=O)(=O)C(C)(C)C
active: [4] 2.41 µM
not listed: [6] | [7] | [13] | [14] | [16] | [17] | [19] | [20]
inactive: all other assays above

CCC(C)(C#N)N=NC(C)(C#N)CC (centres undefined)
not listed: [2] | [7] | [14] | [19] | [20]
inactive: all other assays above

CCCCN(CCCC)C(=S)[S-].CCCCN(CCCC)C(=S)[S-].[Ni+2]
not listed: [2] | [4] | [7] | [13] | [15] | [16] | [17] | [20]
inactive: all other assays above

CC(C)(C)c1cc([N+](=O)[O-])cc(C(C)(C)C)c1O
active: [19] 2.37 µM | [3] 0.704 µM | [15] 5.15 µM | [4] 6.49 µM | [17] 26.7 µM | [18] 2.54 µM | [7] 0.549 µM | [11] 0.016 µM
not listed: [5] | [16]
inactive: all other assays above

CC(C=O)Cc1ccc2c(c1)OCO2 (centres undefined)
active: [4] 21.5 µM
not listed: [2] | [7] | [13] | [15] | [16]
inactive: all other assays above

NC(=O)CCl
not listed: [13]
inactive: all other assays above

CCCCOC(=O)COC(=O)c1ccccc1C(=O)OCCCC
active: [3] 26.1 µM | [15] 51.4 µM | [4] 27.4 µM
inactive: [1] | [3] | [5] | [6] | [7] | [8] | [9] | [10] | [11] | [12]

Cc1c([N+](=O)[O-])c(C)c([N+](=O)[O-])c(C(C)(C)C)c1[N+](=O)[O-]
inactive: [19] | [15] | [20] | [8] | [9] | [12]
active: [1] 20 µM | [3] 26.8 µM | [17] 9.15 µM | [18] 1.12 µM | [7] 20 µM | [10] 20 µM | [11] 26.9 µM

Clc1cccc(Cl)c1
not listed: [4] | [7] | [15] | [16] | [17] | [19] | [20]
inactive: all other assays above

O=C(O)C1(c2ccc3c(c2)OC[C@H](Cc2ccc(-c4ccccc4)cc2)[C@H]3O)CCCC1
active: [3] 13.2 µM | [8] 15.3 µM | [9] 23.6 µM | [10] 20 µM | [11] 20 µM | [12] 29.9 µM
not listed: [5] | [7] | [13] | [15] | [16]
inactive: all other assays above

C#CCOC(=O)/C=C(C)/C=C/CC(C)CCCC(C)C (centres undefined)
inactive: [1] | [2] | [19] | [20] | [16] | [5] | [8]
active: [3] 23.6 µM | [15] 27.8 µM | [4] 27.4 µM | [17] 14.1 µM | [18] 3.9 µM | [9] 36.8 µM | [10] 13.4 µM | [11] 28.1 µM | [12] 0.0524 µM

Cc1cc(C)cc(C)c1
not listed: [4] | [5] | [7] | [14] | [15] | [18] | [19]
inactive: all other assays above

From PubChem BioAssay (EPA / NIEHS)
